Test results from PubChem BioAssay (NCI).
The panel holds about 83,000 compounds, 20% with a hit somewhere; the sample as a whole holds those more often.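 For each line, cells grew in 96-well plates with the test compound present at a single concentration for 48 hours.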 The source made the active and inactive calls. How the source made its calls: active means growth percent below 10; inactive means the rest.

What was measured:
Assay in all cases: NCI-60 one-dose screen, 48 h (100 = growth as untreated, 0 = no growth, -100 = all killed)
Details in all cases: 10 µM unless noted
DU-145 prostate = system: DU-145 prostate
K-562 leukemia = system: K-562 leukemia
MALME-3M melanoma = system: MALME-3M melanoma
MDA-MB-231 breast = system: MDA-MB-231 breast
SF-268 CNS = system: SF-268 CNS
SF-295 CNS = system: SF-295 CNS
SF-539 CNS = system: SF-539 CNS
UACC-257 melanoma = system: UACC-257 melanoma
M14 melanoma = system: M14 melanoma
HCT-15 colon = system: HCT-15 colon
HT29 colon = system: HT29 colon
SNB-75 CNS = system: SNB-75 CNS
SNB-19 CNS = system: SNB-19 CNS
U251 CNS = system: U251 CNS
PC-3 prostate = system: PC-3 prostate
SK-MEL-5 melanoma = system: SK-MEL-5 melanoma
UACC-62 melanoma = system: UACC-62 melanoma
LOX IMVI melanoma = system: LOX IMVI melanoma
SK-MEL-28 melanoma = system: SK-MEL-28 melanoma
RXF 393 renal = system: RXF 393 renal

Measured: growth

COC(=O)c1c(NC(=O)CSc2nnnn2-c2ccc(OC)cc2)sc(C)c1C
inactive: DU-145 prostate 108% | K-562 leukemia 81.5% | MALME-3M melanoma 104% | MDA-MB-231 breast 76.5% | SF-268 CNS 93.5% | SF-295 CNS 156% | SF-539 CNS 98.3% | UACC-257 melanoma 16.8% | M14 melanoma 95.8% | HCT-15 colon 101% | HT29 colon 107% | SNB-75 CNS 79.4% | SNB-19 CNS 102% | U251 CNS 99.6% | PC-3 prostate 85% | SK-MEL-5 melanoma 115% | UACC-62 melanoma 74.8% | LOX IMVI melanoma 91.2% | SK-MEL-28 melanoma 108%

Cc1cc2ccccn2c1C(=O)c1ccc(C(=O)c2ccccc2)cc1
inactive: DU-145 prostate 85.8% | K-562 leukemia 94.3% | MALME-3M melanoma 76.8% | MDA-MB-231 breast 91% | SF-268 CNS 99.7% | SF-295 CNS 83.2% | SF-539 CNS 98.7% | UACC-257 melanoma 43.4% | M14 melanoma 91.1% | HCT-15 colon 85.5% | HT29 colon 82% | SNB-75 CNS 93.5% | SNB-19 CNS 86.1% | U251 CNS 86.2% | PC-3 prostate 85.2% | SK-MEL-5 melanoma 98.4% | UACC-62 melanoma 75.1% | LOX IMVI melanoma 92.1% | SK-MEL-28 melanoma 89.7%

Cc1cc(C)c2c(N)c3cccc(C)c3nc2n1
inactive: MDA-MB-231 breast 14.7% | HCT-15 colon 10.4% | SNB-75 CNS 10.4% | SNB-19 CNS 18.6% | U251 CNS 17.4%
active: DU-145 prostate 2.87% | K-562 leukemia -11.1% | MALME-3M melanoma -23.3% | SF-268 CNS 9.97% | SF-295 CNS 1.7% | SF-539 CNS 1.42% | M14 melanoma -35.1% | HT29 colon 0.696% | PC-3 prostate -4.42% | SK-MEL-5 melanoma -38.7% | UACC-62 melanoma -45.8% | LOX IMVI melanoma 1.49% | SK-MEL-28 melanoma -9.8%

O=c1c2ccccc2c2nccn2c2cc(Cl)ccc12
inactive: DU-145 prostate 98.1% | K-562 leukemia 57.7% | MALME-3M melanoma 159% | MDA-MB-231 breast 126% | SF-268 CNS 91.9% | SF-295 CNS 85.5% | SF-539 CNS 94.2% | UACC-257 melanoma 66.5% | M14 melanoma 110% | HCT-15 colon 129% | HT29 colon 83.8% | SNB-75 CNS 73.3% | SNB-19 CNS 119% | U251 CNS 105% | PC-3 prostate 72.5% | SK-MEL-5 melanoma 72.6% | UACC-62 melanoma 129% | LOX IMVI melanoma 95.4% | SK-MEL-28 melanoma 96.8%

Cc1cn(C(C=O)OC(C=O)CO)c(=O)[nH]c1=O (stereo unspecified)
inactive: DU-145 prostate 108% | K-562 leukemia 104% | MALME-3M melanoma 98.8% | MDA-MB-231 breast 108% | SF-268 CNS 113% | SF-295 CNS 102% | SF-539 CNS 104% | UACC-257 melanoma 88% | M14 melanoma 108% | HCT-15 colon 102% | HT29 colon 110% | SNB-75 CNS 75.1% | SNB-19 CNS 101% | PC-3 prostate 102% | SK-MEL-5 melanoma 105% | UACC-62 melanoma 106% | LOX IMVI melanoma 103% | SK-MEL-28 melanoma 99.1%

Cc1ccc(S(=O)(=O)N2CCN(C(=O)CSc3nc4ccc(C)cc4[nH]3)CC2)cc1
inactive: DU-145 prostate 109% | K-562 leukemia 74.8% | MALME-3M melanoma 126% | MDA-MB-231 breast 92.3% | SF-268 CNS 101% | SF-295 CNS 159% | SF-539 CNS 110% | UACC-257 melanoma 63.4% | M14 melanoma 101% | HCT-15 colon 110% | HT29 colon 117% | SNB-75 CNS 109% | SNB-19 CNS 100% | U251 CNS 106% | PC-3 prostate 88.3% | SK-MEL-5 melanoma 116% | UACC-62 melanoma 82.3% | LOX IMVI melanoma 101% | SK-MEL-28 melanoma 85.3%

COc1ccc(C(=O)/C=C/c2ccc(C)cc2)cc1OC
inactive: DU-145 prostate 11.3% | K-562 leukemia 21.1% | MALME-3M melanoma 101% | MDA-MB-231 breast 90.7% | SF-268 CNS 57.3% | SF-295 CNS 101% | SF-539 CNS 70.3% | M14 melanoma 99.2% | HCT-15 colon 46.9% | SNB-75 CNS 64.9% | SNB-19 CNS 70.3% | U251 CNS 27.7% | PC-3 prostate 51% | SK-MEL-5 melanoma 74% | UACC-62 melanoma 68.1% | LOX IMVI melanoma 48.6% | SK-MEL-28 melanoma 87.4%

CCOC(=O)C1C(=O)NC(C(=O)OCC)(C(=O)OCC)C1CC (stereo unspecified)
inactive: DU-145 prostate 117% | K-562 leukemia 114% | MDA-MB-231 breast 98.7% | RXF 393 renal 116% | SF-268 CNS 108% | SF-295 CNS 113% | SF-539 CNS 122% | UACC-257 melanoma 106% | M14 melanoma 110% | HCT-15 colon 92.8% | HT29 colon 111% | SNB-75 CNS 107% | SNB-19 CNS 105% | U251 CNS 105% | PC-3 prostate 92.9% | SK-MEL-5 melanoma 101% | UACC-62 melanoma 98.1% | LOX IMVI melanoma 95.6% | SK-MEL-28 melanoma 123%

COc1ccc2c(=O)c(OC)c(-c3cc(OC)c(OC)c(OC)c3)oc2c1
inactive: DU-145 prostate 109% | K-562 leukemia 87.1% | MALME-3M melanoma 113% | MDA-MB-231 breast 84.1% | SF-268 CNS 100% | SF-295 CNS 113% | SF-539 CNS 91.5% | M14 melanoma 109% | HCT-15 colon 101% | HT29 colon 98.2% | SNB-75 CNS 79.5% | SNB-19 CNS 92.5% | U251 CNS 96.1% | PC-3 prostate 67.7% | SK-MEL-5 melanoma 75.4% | UACC-62 melanoma 70.5% | LOX IMVI melanoma 82.7% | SK-MEL-28 melanoma 97.4%
